Reference: the supplement of paper PMC3545927
The list shows a part of the results. The true hit rate is not given.

Target: furin, P09958
Test: furin cleavage Z-score vs untreated control; higher = more cleavage, active = 3.5 or more, inactive = 1 or less, 8 variable residues between constant flanks
Procedure, shortened: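 Read counts from sequencing released DNA gave abundance for each bead-bound 8-mer peptide–cDNA fusion cut by purified furin over 7.5, 15 or 30 min. The cleavage Z-score compares log counts with furin-free reactions after lowess adjustment and median absolute deviation scaling.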
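Also: purified furin at 1:10 enzyme:substrate in 50 mM HEPES pH 7.5.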

Sequence of furin, P09958 (P09958 whole entry): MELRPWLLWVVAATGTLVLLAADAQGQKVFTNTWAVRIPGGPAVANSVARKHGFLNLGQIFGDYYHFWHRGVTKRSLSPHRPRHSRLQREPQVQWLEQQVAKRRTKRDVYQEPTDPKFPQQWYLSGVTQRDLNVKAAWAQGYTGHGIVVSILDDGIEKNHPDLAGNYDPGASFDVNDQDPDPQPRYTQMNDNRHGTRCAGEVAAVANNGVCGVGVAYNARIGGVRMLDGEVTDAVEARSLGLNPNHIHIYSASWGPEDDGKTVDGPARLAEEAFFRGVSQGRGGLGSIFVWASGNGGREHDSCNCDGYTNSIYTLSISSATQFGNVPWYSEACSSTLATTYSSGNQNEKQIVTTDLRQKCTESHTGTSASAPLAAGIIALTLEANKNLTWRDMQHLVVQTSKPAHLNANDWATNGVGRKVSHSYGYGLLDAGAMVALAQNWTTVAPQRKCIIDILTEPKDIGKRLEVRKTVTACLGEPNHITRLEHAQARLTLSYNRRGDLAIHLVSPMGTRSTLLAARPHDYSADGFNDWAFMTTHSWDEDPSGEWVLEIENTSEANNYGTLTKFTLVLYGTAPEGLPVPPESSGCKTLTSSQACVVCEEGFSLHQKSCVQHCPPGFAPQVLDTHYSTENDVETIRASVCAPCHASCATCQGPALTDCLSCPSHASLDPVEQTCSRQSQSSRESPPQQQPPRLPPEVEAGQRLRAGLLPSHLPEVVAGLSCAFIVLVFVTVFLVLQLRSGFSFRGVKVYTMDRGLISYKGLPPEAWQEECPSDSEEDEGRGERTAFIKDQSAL

Sequence | furin cleavage Z-score (7.5 min) | furin cleavage Z-score (15 min) | furin cleavage Z-score (30 min)
CAEYDLELITAGNASASA [HC1549] | -0.697 (inactive) | -1.21 (inactive) | -2.02 (inactive)
CACPNIIKRSAGNASASA [FS-1515] | 2.47 | 0.593 (inactive) | 1.43
CASLKKIKRSAGNASASA [FS-297] | 7.52 (active) | 5.89 (active) | 5.86 (active)
CAKSSRIKRSAGNASASA [FS-46] | 11.3 (active) | 10.3 (active) | 8.65 (active)
CAVRTRIKRSAGNASASA [FS-1179] | 12.5 (active) | 13.6 (active) | 9.29 (active)
CAASPKGPVIAGNASASA [HC706] | 0.401 (inactive) | -0.666 (inactive) | -0.477 (inactive)
CATDNSSPPVAGNASASA [HC766] | 0.776 (inactive) | 0.102 (inactive) | -1.25 (inactive)
CAGHFRLKRTAGNASASA [FS-781] | 7.47 (active) | 7.94 (active) | 7.12 (active)
CATLKRTRKFAGNASASA [FS-728] | 0.831 (inactive) | 2.85 | 1.42
CAATSILGIGAGNASASA [HC822] | -1.81 (inactive) | -0.57 (inactive) | 0.323 (inactive)
CAGNRRLKRFAGNASASA [FS-330] | 8.6 (active) | 8.74 (active) | 8.35 (active)
CATHRRTKRFAGNASASA [FS-1291] | 4.37 (active) | 4.6 (active) | 3.54 (active)
CAATSRTKRFAGNASASA [FS-403] | 8.04 (active) | 8.57 (active) | 8.59 (active)
CAYIRRTKRFAGNASASA [FS-576] | 1.05 | 1.14 | 0.61 (inactive)
